Source: PubChem BioAssay
Activity calls are given as the source filed them. Unless noted, how the calls were made is not given here.

What was measured:
[1] = resazurin metabolic signal in HepG2 cells – cell-based, resazurin fluorescence, 24 h, PK04 Diversity Set, profiling panel (AID 1172); settings: HepG2 viability, higher = more signal; further: test concentration not given here
[2] = budding yeast growth changes without added modifier – OD600, strain BY4716, 24 h, basal condition, primary screen (AID 1173); settings: S. cerevisiae BY4716 growth, OD600, 24 h; higher = more signal, called active from +8 up or from −8 down
[3] = viability profiling in MM1S myeloma cells – cell-based, resazurin fluorescence, basal, 24 h, PK04 Diversity Set, profiling panel (AID 1174); settings: higher = more signal, called active from +8 up or from −8 down;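 further: MM1S multiple myeloma cell line; test concentration not given here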
[4] = biological target: Dihydroorotate dehydrogenase (quinone), mitochondrial (Plasmodium falciparum (isolate 3D7)) (UniProt Q08210); assay: inhibition of P. falciparum DHODH – biochemical, C-terminal His tag, absorbance 600 nm, primary screen (AID 1175); settings: PfDHODH enzyme, DCIP absorbance 600 nm; higher = more signal, called active from +8 up or from −8 down;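 further: recombinant parasite enzyme with a five histidine tag at its C terminus; test concentration not given here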
Dihydroorotate dehydrogenase (quinone), mitochondrial (Plasmodium falciparum (isolate 3D7)), sequence (Q08210 whole entry, looked up): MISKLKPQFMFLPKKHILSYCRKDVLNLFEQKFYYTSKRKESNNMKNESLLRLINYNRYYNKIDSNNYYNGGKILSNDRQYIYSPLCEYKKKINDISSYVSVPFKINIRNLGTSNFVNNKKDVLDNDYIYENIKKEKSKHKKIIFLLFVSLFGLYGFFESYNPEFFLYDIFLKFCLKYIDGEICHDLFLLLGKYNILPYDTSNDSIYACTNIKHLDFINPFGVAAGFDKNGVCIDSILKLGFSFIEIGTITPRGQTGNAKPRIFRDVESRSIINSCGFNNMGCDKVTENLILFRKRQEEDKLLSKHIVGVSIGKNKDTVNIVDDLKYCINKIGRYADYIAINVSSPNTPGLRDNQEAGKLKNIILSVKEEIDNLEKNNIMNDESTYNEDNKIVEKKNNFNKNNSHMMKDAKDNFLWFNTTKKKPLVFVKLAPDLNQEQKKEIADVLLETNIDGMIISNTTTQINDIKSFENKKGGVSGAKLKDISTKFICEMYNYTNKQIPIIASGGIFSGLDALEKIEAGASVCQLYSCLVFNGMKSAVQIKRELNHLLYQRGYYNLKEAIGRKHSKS

[5] = inhibition of PAO1 biofilm formation – strain PAO1, LB-PBS medium, absorbance 600 nm, primary screen (AID 1176); further: test concentration not given here; settings: P. aeruginosa PAO1 growth/biofilm, A600, 12 h; higher = more signal
[6] = growth modulation of vineyard yeast isolate – strain RM11-1a, OD600, basal, 24 h, primary screen (AID 1177);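 further: cultures grown under basal conditions with no added stressor; test concentration not given here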; settings: S. cerevisiae RM11-1a growth, OD600, 24 h; higher = more signal, called active from +8 up or from −8 down
[7] = growth of efflux-deficient E. coli DRC39 – strain DRC39, OD650, 24 h, E. coli filamentation inducers, primary screen (AID 1178);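 further: growth measured as culture turbidity by optical density at 650 nm; test concentration not given here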; settings: E. coli DRC39 acrAB, higher = more signal, called active from +8 up or from −8 down
[8] = growth of efflux-deficient E. coli DRC39 – strain DRC39, OD650, 48 h, E. coli filamentation inducers, primary screen (AID 1179);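 further: screen aims at cell division blockers that make cells filament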; settings: E. coli DRC39 delta-acrAB growth, higher = more signal, called active from +8 up or from −8 down
[9] = viability profiling in RPMI8226 myeloma cells – cell-based, resazurin fluorescence, basal, 24 h, PK04 Diversity Set, profiling panel (AID 1180); settings: higher = more signal;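 further: RPMI8826 multiple myeloma cell line at 5000 cells per well; test concentration not given here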
[10] = biological target: E3 ubiquitin-protein ligase XIAP (Homo sapiens) (UniProt P98170); assay: small molecules binding XIAP protein – biophysical, small-molecule microarray, fluorescence 635 nm, primary screen (AID 1181); settings: higher = more signal;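 further: score merges 667 nm emission and signal to noise over triplicate slides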
E3 ubiquitin-protein ligase XIAP (Homo sapiens), sequence (P98170 whole entry, looked up): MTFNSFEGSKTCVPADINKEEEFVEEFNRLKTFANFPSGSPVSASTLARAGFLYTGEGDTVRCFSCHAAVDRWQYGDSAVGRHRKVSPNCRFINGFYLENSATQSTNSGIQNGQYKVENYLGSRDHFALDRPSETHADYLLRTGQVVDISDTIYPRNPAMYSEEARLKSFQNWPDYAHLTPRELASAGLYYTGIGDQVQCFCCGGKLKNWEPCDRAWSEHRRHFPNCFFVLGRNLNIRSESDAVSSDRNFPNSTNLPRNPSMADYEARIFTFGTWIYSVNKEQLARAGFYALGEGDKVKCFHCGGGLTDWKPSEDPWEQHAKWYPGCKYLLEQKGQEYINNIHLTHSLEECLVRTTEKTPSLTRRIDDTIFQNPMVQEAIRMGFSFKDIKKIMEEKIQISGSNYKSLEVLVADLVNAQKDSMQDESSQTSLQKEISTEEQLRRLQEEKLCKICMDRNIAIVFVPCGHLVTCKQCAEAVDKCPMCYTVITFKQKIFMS

| SMILES | z-score [1] | z-score [2] | z-score [3] | composite z-score [4] | z-score [5] | z-score [6] | z-score [7] | z-score [8] | z-score [9] | composite z-score [10] |
| --- | --- | --- | --- | --- | --- | --- | --- | --- | --- | --- |
| COC(=O)C1=C(C)N(Cc2ccccc2)C2=C3C(=O)OCC[C@@H]3[C@@](O)(C(=O)OC)C(=O)N2[C@@H]1c1ccccc1 | 1.11 | -0.319 (inactive) | -1.3 (inactive) | 0.524 (inactive) | -0.458 (inactive) | 0.681 (inactive) | 0.933 (inactive) | 0.575 (inactive) | -0.0018 | -0.0931 |
| CCCNC(=O)OC[C@H]1O[C@H](CCON=C2c3cc(OC)ccc3O[C@H](c3cccc(OC)c3)[C@H]2O)C=C[C@@H]1Oc1ccc(OC)cc1 | -0.286 | 0.668 (inactive) | -0.801 (inactive) | 0.159 (inactive) | 0.724 (inactive) | 0.391 (inactive) | 0.885 (inactive) | -0.034 (inactive) | -0.384 | 0.02 |
| CON=C(C)CCN1CCCc2nc(C)c(C)cc21 | -0.183 | -0.899 (inactive) | -0.136 (inactive) | -0.329 (inactive) | 0.0981 (inactive) | -0.1 (inactive) | 0.213 (inactive) | -1.7 (inactive) | -0.22 | 0.346 |
| Cc1ccc(C(C)C)n1C(=O)OC(C)(C)C | -0.728 | -0.947 (inactive) | -1.46 (inactive) | -1.24 (inactive) | 1.01 (inactive) | -1.18 (inactive) | 0.32 (inactive) | -0.113 (inactive) | -1.65 | -0.0509 |
| CON=C[C@@H](OC)[C@H](C)C=CCC(=O)OC | 0.0392 | -0.117 (inactive) | 0.293 (inactive) | -0.241 (inactive) | 0.0738 (inactive) | -0.557 (inactive) | -0.311 (inactive) | -2.25 (inactive) | -0.274 | -0.162 |
| C#CCCCON=C1C[C@@H](O)[C@@H](O)[C@@H]2[C@@H]3C(=O)N(CC)C(=O)[C@@H]3CC[C@H]12 | -0.588 | 0.866 (inactive) | -0.729 (inactive) | -0.0526 (inactive) | -0.143 (inactive) | -0.0584 (inactive) | -0.312 (inactive) | -0.241 (inactive) | -1.09 | -0.114 |
| CC(C)(C)N1C(=O)[C@H]2[C@@H]3C(=CC[C@H]2C1=O)C(=O)[C@H]1O[C@H]1[C@H]3O | -4.22 | -4.73 (inactive) | -7.59 (inactive) | -2.71 (inactive) | -0.331 (inactive) | -3.03 (inactive) | -0.662 (inactive) | -0.613 (inactive) | -5.04 | -0.178 |
| CCOC(=O)[C@H](Cc1ccccc1)NC(=O)CCC1CC(OC(=O)NCc2ccc3c(c2)OCO3)CC2(CCCC(COC(=O)NCCOc3ccccc3)O2)O1 (stereo not given in full) | 0.425 | -1.24 (inactive) | 0.975 (inactive) | -1.76 (inactive) | -0.102 (inactive) | 0.0995 (inactive) | 0.662 (inactive) | 0.181 (inactive) | 0.579 | -0.0832 |
| CC(CCN1CCCc2nc(C)c(C)cc21)=NOC[C@@H](O)COCc1ccco1 | 0.365 | 0.657 (inactive) | 0.107 (inactive) | -0.697 (inactive) | 1.24 (inactive) | -0.349 (inactive) | 0.557 (inactive) | 0.948 (inactive) | 0.592 | 2.53 |
| COc1cccc([C@H]2Oc3ccc(OC)cc3C(=NOCC[C@@H]3C=C[C@H](OC(C)=O)[C@@H](COC(C)=O)O3)[C@@H]2O)c1 | -0.76 | 0.813 (inactive) | -0.698 (inactive) | 0.472 (inactive) | 0.0767 (inactive) | 0.614 (inactive) | 0.688 (inactive) | -0.53 (inactive) | -0.583 | 0.0123 |
| CC1(C)O[C@H]2O[C@H]([C@H](O)CON=C3[C@H]4CCn5c(=O)n(-c6ccccc6)c(=O)n5[C@H]4[C@H](O)[C@@H]4O[C@H]34)[C@H](O)[C@H]2O1 | -0.294 | -0.139 (inactive) | 0.159 (inactive) | -0.327 (inactive) | 0.593 (inactive) | -0.894 (inactive) | 0.483 (inactive) | -0.516 (inactive) | 0.343 | -0.0767 |
| C[C@@H]1CC[C@H]2C(=O)O[C@@H](CN=[N+]=[N-])CN2[C@H]1c1ccc(Br)cc1 | -0.607 | -3.55 (inactive) | -0.74 (inactive) | 5.24 (inactive) | -0.446 (inactive) | 4.32 (inactive) | 0.31 (inactive) | -1.66 (inactive) | -4.06 | -0.0421 |
| O=C1[C@H]2[C@H]3[C@H](O)[C@H](O)CC(=NO[C@@H]4O[C@H](CO)[C@@H](O)[C@H](O)[C@H]4O)[C@@H]3CC[C@H]2C(=O)N1C[C@@H]1CCCO1 | -0.0979 | -2.29 (inactive) | -0.589 (inactive) | -2.39 (inactive) | -0.589 (inactive) | -0.633 (inactive) | 0.564 (inactive) | 0.172 (inactive) | 0.062 | -0.152 |
| C[C@@H](c1ccccc1)N1C(=O)[C@H]2[C@H]3[C@H](O)[C@H](O)CC(=NNC(=O)OCc4ccccc4)[C@@H]3CC[C@H]2C1=O | -0.289 | 0.862 (inactive) | -0.465 (inactive) | -0.594 (inactive) | -0.155 (inactive) | -0.396 (inactive) | 0.288 (inactive) | 0.476 (inactive) | -0.158 | -0.0749 |
| CCOC(=O)[C@H](Cc1ccccc1)NC(=O)CCC1CC(OC(=O)NCCc2ccc(F)cc2)CC2(CCCC(COC(=O)NCc3cccc(C(F)(F)F)c3)O2)O1 (stereo not given in full) | 0.134 | -0.0427 (inactive) | 0.853 (inactive) | -0.276 (inactive) | 0.544 (inactive) | 0.322 (inactive) | 0.141 (inactive) | 0.0159 (inactive) | 0.864 | -0.102 |
| COCC#Cc1ccc([C@@H]2N[C@H](C(=O)O)CC[C@H]2C)cc1 | -0.041 | -1.71 (inactive) | 0.525 (inactive) | -1.53 (inactive) | 0.143 (inactive) | -2.45 (inactive) | 0.966 (inactive) | -0.94 (inactive) | -0.293 | -0.416 |
| C[C@H]1CC[C@@H](C(=O)O)N[C@@H]1c1ccc(C#Cc2ccccc2)cc1 | -0.214 | -19.1 (active) | -0.477 (inactive) | -1.36 (inactive) | -0.446 (inactive) | -18.9 (active) | -0.0449 (inactive) | -0.384 (inactive) | 0.0569 | -0.0773 |
| COC(=O)CC=C[C@@H](C)[C@@H](C=NOC[C@@H](O)[C@H]1O[C@@H]2OC(C)(C)O[C@@H]2[C@H]1O)OC | -0.904 | -0.385 (inactive) | -0.311 (inactive) | 0.757 (inactive) | -0.525 (inactive) | 0.442 (inactive) | 0.404 (inactive) | 0.493 (inactive) | -1.51 | -0.158 |
| O=C1C=C[C@@H](O)[C@@H]2[C@@H]3C(=O)N(Cc4ccccc4)C(=O)[C@@H]3CC[C@@H]12 | -0.178 | -0.459 (inactive) | 0.183 (inactive) | -0.136 (inactive) | 0.647 (inactive) | -0.83 (inactive) | 0.479 (inactive) | 0.116 (inactive) | -0.242 | -0.0566 |
| CC(CCC(=O)OC[C@H]1O[C@H](C#Cc2ccccc2)C=C[C@@H]1Oc1ccc(C)cc1)=NO[C@H](C)c1cn([C@@H]2COC[C@H]2O)nn1 | -0.458 | -0.174 (inactive) | -1.7 (inactive) | -2.12 (inactive) | 1.12 (inactive) | -2.02 (inactive) | -0.698 (inactive) | -0.651 (inactive) | -0.474 | -0.0793 |
| O=C1C2=CC[C@H]3C(=O)N(C4CCCCC4)C(=O)[C@H]3[C@H]2[C@H](O)[C@@H]2O[C@H]12 | -3.76 | -5.74 (inactive) | -7.88 (inactive) | -3.96 (inactive) | -0.2 (inactive) | -1.83 (inactive) | 0.0488 (inactive) | -1.02 (inactive) | -4.05 | 0.0694 |
| CCc1cc2c(nc1CC)CCN(CCC(C)=NOC[C@@H](C)[C@H](OCc1ccccc1)C(C)C)C2 | -0.0541 | -0.258 (inactive) | 0.0348 (inactive) | -1.67 (inactive) | -0.537 (inactive) | -2.21 (inactive) | -0.231 (inactive) | -0.313 (inactive) | -0.261 | -0.11 |
| CC=CC1=C(CO)[C@H](O)[C@H]2O[C@H]2[C@@H]1O | -0.504 | -0.299 (inactive) | 0.133 (inactive) | 0.781 (inactive) | -0.102 (inactive) | 0.39 (inactive) | 0.615 (inactive) | -0.442 (inactive) | 0.694 | -0.204 |
| COc1ccc(OC[C@@H]2CC3[C@@H](c4ccc(Br)cc4)[C@H](C)CC[C@H]3C(=O)O2)cc1 (stereo not given in full) | 0.527 | -0.845 (inactive) | 0.364 (inactive) | 0.301 (inactive) | -0.315 (inactive) | 0.0086 (inactive) | -0.941 (inactive) | -1.58 (inactive) | 1.04 | 0.326 |
| CC(CCC(=O)OC[C@H]1O[C@H](C#Cc2ccccc2)C=C[C@@H]1Oc1ccc(C)cc1)=NOC(C)CN1CCCc2nc(C)c(C)cc21 (stereo not given in full) | -0.374 | -0.525 (inactive) | -0.541 (inactive) | 0.589 (inactive) | 0.335 (inactive) | 0.797 (inactive) | 0.879 (inactive) | -0.41 (inactive) | -0.0206 | 0.257 |
| CO[C@H]1COC(=O)CC=C[C@H](C)[C@H](OC)COC(=O)[C@@H](C)NC(=O)CC=C[C@@H]1C | 0.664 | -1.17 (inactive) | 0.623 (inactive) | -0.498 (inactive) | -0.467 (inactive) | -1.22 (inactive) | 0.124 (inactive) | -0.0133 (inactive) | 0.379 | 0.0399 |
